Laboratory results published in ChEMBL document CHEMBL3988442, “University of Dundee, Small-Polar-MMV Screening Library” (2021).
The campaign covered roughly 65,000 compounds. About 65 (0.1%) showed an effect of 50% or more. The sample as a whole holds a higher share of strong results than the screen did.

What follows are molecules tested against Tryptophan--tRNA ligase (Mycobacterium tuberculosis (strain ATCC 25618 / H37Rv)) (UniProt P9WFT3) (assay: Biochemical assay for Mt-TrpRS). Conditions: 10 µM.
Chain of Tryptophan--tRNA ligase (Mycobacterium tuberculosis (strain ATCC 25618 / H37Rv)) (P9WFT3 whole entry): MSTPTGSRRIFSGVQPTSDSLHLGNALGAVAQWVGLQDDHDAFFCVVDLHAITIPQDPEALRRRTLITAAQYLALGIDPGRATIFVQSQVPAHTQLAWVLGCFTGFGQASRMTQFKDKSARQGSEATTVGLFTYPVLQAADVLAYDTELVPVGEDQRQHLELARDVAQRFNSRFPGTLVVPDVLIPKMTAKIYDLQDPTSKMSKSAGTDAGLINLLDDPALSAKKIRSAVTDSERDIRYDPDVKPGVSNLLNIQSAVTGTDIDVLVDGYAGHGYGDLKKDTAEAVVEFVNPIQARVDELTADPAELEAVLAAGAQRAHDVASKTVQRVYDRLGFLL
Type: functional
Set-up: scale not given: direction of the effect not stated beside the values
In the case of `Cc1csc(C(=O)NCCN2CCC(c3cccs3)CC2)c1`, the Percent Effect is reported as 0.44%.
Molecule `CCCNCc1ccc(-c2ccnc3[nH]ccc23)cc1` has a Percent Effect of -1.02%.
With `Cn1nc(C#N)c2c1CN(C(=O)c1cccnc1)CCC2` the Percent Effect was 11.1%.
`CSC1=Nc2c(cnn2-c2cccc(Cl)c2)C2=NCCCN12` was tested, and the Percent Effect was 1.3%.
Molecule `CNC(=O)[C@@H]1COC[C@H]2CN(C(=O)c3cccc(OC)c3)C[C@H]21` has a Percent Effect of 1.06%.
With `Cc1cc(C)n(CC2CCCN2C(=O)Cc2c(C)noc2C)n1` (stereo unspecified) the Percent Effect was -1.17%.
Work on `Cc1nnc(NC(=O)NC(C)Cn2cccn2)s1` (stereo unspecified) yielded a Percent Effect of -5.8%.
With `CC(C)Cc1noc(CN2CCN(c3nccs3)CC2)n1` the Percent Effect was -1.84%.
`CC(C)c1noc(CN2CCC(c3ccnn3CCO)CC2)n1` was tested, and the Percent Effect was -1.43%.
`COc1c(CNC2CCCN(c3ncccn3)C2)c(C(C)C)nn1C` (stereo unspecified) was tested, and the Percent Effect was 67.7%.
For `CCN1C[C@@H]2[C@@H](OC)CCN(C(=O)c3cc(C)nn3CC)[C@@H]2C1`, the Percent Effect was -1.95%.
Work on `Cc1ccn(-c2ccc(N3CCCN(Cc4ccccc4)CC3)nn2)n1` yielded a Percent Effect of 119%.
Work on `Fc1cccc(-c2nc(CN3CCCC3Cn3cncn3)co2)c1` (stereo unspecified) yielded a Percent Effect of 10.9%.
With `CCN1CCO[C@@H]2CN(C(=O)COC3CCCC3)C[C@@H]2C1` the Percent Effect was 14.7%.
`CC(c1ccc2c(c1)OCO2)N1Cc2nc(N(C)C)ncc2C1=O` (stereo unspecified) showed a Percent Effect of 4.59%.
Molecule `COc1ccc2nnc(CCC(=O)NCc3cccn3C)n2n1` has a Percent Effect of 1.87%.
Work on `CC(=O)Nc1ccc(CN2C[C@H]3CC[C@@H]2CN(c2ncccn2)C3)cc1` yielded a Percent Effect of 3.06%.
Work on `Cc1cnn(CC2CCCN2Cc2nc(C)c3ccccc3n2)c1` (stereo unspecified) yielded a Percent Effect of 0.13%.
`Cc1cccnc1NCCNC(=O)c1cnc(-c2ccccn2)nc1O` gave a Percent Effect of 2.7%.
With `CC(=O)c1cccc(NC(=O)N(CC(F)F)C2CC2)c1` the Percent Effect was 4.27%.
For `Cc1ncoc1C(=O)N1C[C@H]2CCC[C@@]2(COCc2cccnc2)C1`, the Percent Effect was 1.59%.
With `CCn1cc(S(=O)(=O)NC(CO)Cc2c[nH]c3ccccc23)cn1` (stereo unspecified) the Percent Effect was -4.44%.
`Cc1nnc2n1CCN(Cc1csc(-c3ncccn3)n1)C2` was tested, and the Percent Effect was 59%.
`O=C(NCC(F)(F)F)C(c1cccnc1)N1CCCC1` (stereo unspecified) gave a Percent Effect of 0.735%.
`N#Cc1ccsc1N1CCC(Sc2ccncc2)C1=O` (stereo unspecified) gave a Percent Effect of 4.7%.
Molecule `O=C(CC1CC1)N1CCC2(CC1)C(=O)NCCN2Cc1ccccc1` has a Percent Effect of 54.2%.
In the case of `c1cc(CNCC2CNc3ccnn3C2)cc(Cn2cccn2)c1` (stereo unspecified), the Percent Effect is reported as 2.73%.
Work on `CN(C)C(=O)c1cncnc1-c1ccc(CNC(=O)C2CCCO2)cc1` (stereo unspecified) yielded a Percent Effect of 59.1%.
`N#Cc1ccc(S(=O)(=O)NC(=O)C2CC(c3ccccc3)=NO2)cc1` (stereo unspecified) gave a Percent Effect of 0.0809%.
`COc1cccc(OC)c1CNC(Cc1ccsc1)c1ccc(C)cn1` (stereo unspecified) showed a Percent Effect of -1.02%.
`Cn1ncc2c(N3CCCN4CCC[C@H]4C3)nc(C(C)(C)C)nc21` was tested, and the Percent Effect was 2.18%.
In the case of `CC(C)c1nc(CN2CCC(c3ccnn3CCO)CC2)no1`, the Percent Effect is reported as 61.5%.
`COCCN1CCC(NCc2cccc(F)c2)C1` (stereo unspecified) gave a Percent Effect of -5.04%.
In the case of `COc1cc(Cl)ccc1C(=O)NCc1nncn1C`, the Percent Effect is reported as -10.5%.
`COCC(=O)N1C[C@@H](c2cccc(F)c2)[C@H]2[C@H]1CCCCCN2C(C)=O` showed a Percent Effect of 9.95%.
`N#Cc1cn[nH]c1NCc1cc(Br)ccc1O` was tested, and the Percent Effect was 288%.
`CC(C(=O)NCc1ccc(N2CCCC2)nc1)S(C)(=O)=O` (stereo unspecified) showed a Percent Effect of 59.5%.
Molecule `Cc1cc(NC(=O)CN2CCc3cncnc3C2)no1` has a Percent Effect of 69%.
`Cc1cc(NC(=O)CN2CCc3cncnc3C2)on1` gave a Percent Effect of 2.85%.
Molecule `c1cncc(OCc2noc3c2CN(Cc2ccsc2)CC3)c1` has a Percent Effect of -0.692%.
`Cc1cnn(CC2CCCN2Cc2nnc(C)o2)c1` (stereo unspecified) showed a Percent Effect of -10.6%.
In the case of `Cc1cccc(C)c1OCCC(=O)N1CCC(c2nncn2C)CC1`, the Percent Effect is reported as 3.92%.
In the case of `Cc1cc(C)n(CC2CCCN2C(=O)c2c(C)noc2C)n1` (stereo unspecified), the Percent Effect is reported as 66.8%.
`CCCS(=O)(=O)N1CC[C@H]2O[C@H](c3nnc(C)o3)CC[C@H]21` showed a Percent Effect of -5.84%.
`N#Cc1cn[nH]c1NCc1cc(I)cc(I)c1O` gave a Percent Effect of 3.89%.
For `Fc1ccccc1CO[C@@H]1C[C@H]2CN(c3ncccn3)CCN2C1`, the Percent Effect was -4.64%.
Molecule `CC(=O)N1CCC(C(=O)N2CCC2c2nc(-c3ccc(C)s3)no2)CC1` (stereo unspecified) has a Percent Effect of 56.7%.
Molecule `COc1c(CNC2CCN(c3ccccn3)CC2)c(C(C)C)nn1C` has a Percent Effect of 1.1%.
With `CCn1cc(S(=O)(=O)NC(=O)CCc2c[nH]c3ccccc23)cn1` the Percent Effect was 57.5%.
`COCCN1CCC(NCc2ccc(F)cc2F)C1` (stereo unspecified) gave a Percent Effect of 83.4%.
Molecule `Cc1nnc(NC(=O)CN(C)C2CCCN(c3cccnn3)C2)s1` (stereo unspecified) has a Percent Effect of -2.71%.
In the case of `CN(C)C(=O)c1cncnc1-c1ccc(CNC(=O)C2CC2)cc1`, the Percent Effect is reported as 1.32%.
`CC(=O)N1[C@H](CN(C)C)C[C@@H]2CN(C(=O)c3cccn3C)CC[C@@H]21` showed a Percent Effect of -8.29%.
In the case of `CC(C)c1nc(CN2CCCC(Cn3cncn3)C2)cs1` (stereo unspecified), the Percent Effect is reported as 61.3%.
`CC(C)N1[C@H](CN2CCCC2)C[C@@H]2CN(C(=O)c3ccoc3)CC[C@@H]21` showed a Percent Effect of 0.0969%.
`CC(=O)N1CC2(CCN(Cc3ccc(Cl)cc3)CC2)Cc2ccccc21` was tested, and the Percent Effect was -5.45%.
For `Fc1cnc(N2CC[C@@H]3O[C@H](COCc4ccccn4)CC[C@@H]32)nc1`, the Percent Effect was -3.79%.
`CCC(O)CN1CCN(C(=O)c2cc3ccccc3n2CC)CC1` (stereo unspecified) gave a Percent Effect of 84.1%.
For `O=S1(=O)CCC(N(Cc2nc(-c3ccccn3)no2)Cc2cccs2)C1` (stereo unspecified), the Percent Effect was -6.38%.
With `CN(Cc1nnc2n1CCC2)C(=O)c1ccc2c(c1)OCO2` the Percent Effect was -1.84%.
`Cn1ccnc1C(=O)N1C[C@@H]2CCN(c3cnccn3)C[C@@H]2C1` was tested, and the Percent Effect was 2.7%.
With `Cn1cnnc1C1CCN(C(=O)CCCOc2ccccc2)CC1` the Percent Effect was -0.13%.
`O=C(c1ccnnc1)N1C[C@H](OCC2CCOCC2)[C@H]2OCCC[C@H]21` showed a Percent Effect of -0.419%.
`COc1ccc(CN2C[C@@H]3CN(S(=O)(=O)C4CC4)C[C@@H]3C2=O)cc1` was tested, and the Percent Effect was 2.34%.
Molecule `NC(=O)c1nc(CN2CCOC(C(F)(F)F)C2)no1` (stereo unspecified) has a Percent Effect of -0.819%.
`Cc1ncsc1C(=O)N(Cc1ccccn1)C1CC1` was tested, and the Percent Effect was 75.1%.
`Cc1cccc(CN2CC[C@@H]3[C@@H]2CCN3C(=O)c2cc(C)on2)n1` was tested, and the Percent Effect was -0.968%.
Molecule `CC(C)OCCCNC(=O)CS(=O)(=O)Cc1ccc(Cl)cc1` has a Percent Effect of 75.4%.
`NC[C@H]1CC[C@H](c2c(C(N)=O)sc3ccccc32)CC1` gave a Percent Effect of -6.86%.
In the case of `CCCc1nnc(NC(=O)NC(C)Cn2cccn2)s1` (stereo unspecified), the Percent Effect is reported as -6.24%.
`CC(C)CC(=O)N1C[C@H]2CCCN(S(=O)(=O)c3ccc(Cl)s3)[C@H]2C1` showed a Percent Effect of -3.18%.
`O=S(=O)(c1ccccc1)N1C[C@@H]2COC[C@]2(COCC2CC2)C1` was tested, and the Percent Effect was 9.94%.
`CCc1noc(CN2CCN(c3nccs3)CC2)n1` was tested, and the Percent Effect was 71.8%.
`c1cnc(N2CC[C@@H]3[C@@H]2CCN3Cc2cccs2)nc1` showed a Percent Effect of -3.73%.
With `c1ccc(NC[C@@H]2CCC[C@@H]3CN(Cc4cc[nH]n4)C[C@@H]32)nc1` the Percent Effect was -8.1%.
`Cc1ccc(-c2noc(C3CCN3C(=O)c3ccn(C)n3)n2)s1` (stereo unspecified) gave a Percent Effect of -4.63%.
Work on `CC(C)c1nc(C2CCCN2C(=O)c2cnns2)no1` (stereo unspecified) yielded a Percent Effect of -5.71%.
`c1cnc(-c2nc(CN3CCCC(Cn4cncn4)C3)cs2)nc1` (stereo unspecified) gave a Percent Effect of -1.17%.
`Cn1ccnc1CN1CCN2C[C@H](Oc3ccccc3)C[C@H]2C1` showed a Percent Effect of 2.44%.
For `Cc1nn(C)c(N2CCOCC2)c1CN[C@@H]1c2ccccc2C[C@@H]1O`, the Percent Effect was -6.65%.
For `Cc1ccc(-c2nnc(CN3CCCCC3Cn3cncn3)o2)cc1` (stereo unspecified), the Percent Effect was 3.48%.
For `CC[C@H]1CN2CC[C@H]1C[C@@H]2CNCc1ccc(OC(F)(F)F)cc1`, the Percent Effect was -0.828%.
With `O=C(C1CCC1)N1C[C@H]2CNC[C@H]2C1` the Percent Effect was 9.01%.
`O=C(NCC1CC1)[C@@H]1CCO[C@@H]2CCN(Cc3ccco3)C[C@H]21` showed a Percent Effect of 9.55%.
`COCCN1CCC(NCc2cc(F)ccc2F)C1` (stereo unspecified) was tested, and the Percent Effect was 12.2%.
Work on `CS(=O)(=O)NC[C@@H]1OC[C@H]2CN(C(=O)c3ccccc3)CC[C@H]21` yielded a Percent Effect of -2.6%.
In the case of `Cc1cc(CN2CCN(C(=O)NCc3ccco3)CC2)no1`, the Percent Effect is reported as 70.1%.
Work on `Cc1ccc(CN(C)C(=O)CN2CCCC(Cn3cncn3)C2)cc1` (stereo unspecified) yielded a Percent Effect of 11.8%.
In the case of `CCNC(=O)[C@@H]1C[C@@H](N)CN1C(=O)c1cc2ccccc2[nH]1`, the Percent Effect is reported as 2.18%.
With `O=C(COc1ccc(Cl)cc1)N1CCOCC1c1ncon1` (stereo unspecified) the Percent Effect was 3.96%.
`CCN1CCN(C(=O)c2cc(-c3ccc(C)o3)n[nH]2)[C@H]2CS(=O)(=O)C[C@H]21` gave a Percent Effect of 2.31%.
